# Assay outcomes from PubChem.
# pPAFAH FP inh: pPAFAH enzyme inhibitors, primary screen, biochemical, fluorescence polarization, human | Platelet-activating factor acetylhydrolase (Homo sapiens), Q13093 | recombinant pPAFAH, FP-rhodamine probe fluorescence polarization | inhibition, % at 3.39 µM | actives 1.5% (n = 330,000) | AID 463082, 2010;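 active means inhibition above the mean inhibition across the screen plus 3 SD, cut at about 25% in these data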;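 further: inhibitors block binding of the rhodamine activity-based probe so polarization drops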
# PAFAH2 FP inh: PAFAH2 enzyme inhibitors, primary screen, biochemical, fluorescence polarization, human | Platelet-activating factor acetylhydrolase 2, cytoplasmic (Homo sapiens), Q99487 | AID 492956, 2010 | recombinant PAFAH2, FP-rhodamine activity probe | actives 0.99% (n = 340,000) | inhibition, % at 3.39 µM;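 active means inhibition above the mean over all tested compounds plus 3 SD, cut at about 30% in these data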;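 further: inhibitors block probe labeling of enzyme so polarization drops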
# PAFAH1B3 FP inh: PAFAH1B3 enzyme inhibitors, primary screen, biochemical, fluorescence polarization, human | Platelet-activating factor acetylhydrolase IB subunit alpha1 (Homo sapiens), Q15102 | recombinant PAFAH1B3, FP-rhodamine probe | inhibition, % at 3.39 µM | actives 0.28% (n = 340,000) | AID 492972, 2010;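 active means inhibition above the screen-wide average of all tested compounds plus 3 SD, cut at about 25% in these data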
# LYPLA1 counter: LYPLA1 inhibitors, primary screen, counter-screen for PME1 inhibitor project, biochemical, fluorescence polarization, FP-Rh probe ABPP. Acyl-protein thioesterase 1 (Homo sapiens), O75608. recombinant LYPLA1. inhibition, % at 5.9 µM. actives 0.16% (n = 320,000). AID 2174, 2009;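 active means inhibition above the mean of all tested compounds plus 3 SD, set per campaign, cut at about 14% in these data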;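 further: inhibitors block serine hydrolase probe labeling of LYPLA1 so polarization falls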
# Target sequence (O75608 whole entry, looked up): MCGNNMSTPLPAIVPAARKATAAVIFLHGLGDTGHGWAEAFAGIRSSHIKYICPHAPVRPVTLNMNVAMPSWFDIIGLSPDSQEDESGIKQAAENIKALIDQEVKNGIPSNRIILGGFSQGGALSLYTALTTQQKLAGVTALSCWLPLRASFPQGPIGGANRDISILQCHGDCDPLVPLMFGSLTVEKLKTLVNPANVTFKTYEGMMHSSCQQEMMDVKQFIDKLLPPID
# PAFAH1B2 inh: PAFAH1B2 enzyme inhibitors, primary screen, biochemical, fluorescence polarization, human. actives 1.2% (n = 340,000). inhibition, % at 3.39 µM. Platelet-activating factor acetylhydrolase IB subunit alpha2 (Homo sapiens), P68402. recombinant PAFAH1B2, FP-rhodamine activity probe;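 active means inhibition above the mean of all tested compounds plus 3 SD, cut at about 24% in these data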
# Target sequence (P68402 whole entry, looked up): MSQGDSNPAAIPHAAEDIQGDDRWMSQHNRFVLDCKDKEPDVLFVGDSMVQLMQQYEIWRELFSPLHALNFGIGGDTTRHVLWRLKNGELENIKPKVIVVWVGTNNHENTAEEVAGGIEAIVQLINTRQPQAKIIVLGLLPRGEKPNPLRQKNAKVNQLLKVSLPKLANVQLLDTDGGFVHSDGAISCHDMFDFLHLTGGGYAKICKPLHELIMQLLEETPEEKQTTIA
# LYPLA2 inh: LYPLA2 inhibitors, primary screen, counter-screen for PME1 inhibitor project, biochemical, fluorescence polarization, FP-Rh probe ABPP | actives 0.38% (n = 320,000) | recombinant LYPLA2 | inhibition, % at 5.9 µM;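 active means inhibition above the screen-wide mean plus 3 SD, limit set per campaign, cut at about 26% in these data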
# A number is an active result; - = inactive; . = not tested or not shown. An excerpt weighted towards active compounds, which were near 2.9% of everything screened.
SMILES,pPAFAH FP inh,PAFAH2 FP inh,PAFAH1B3 FP inh,LYPLA1 counter,PAFAH1B2 inh,LYPLA2 inh
CC(=O)Nc1ccc(NC(=O)COC(=O)C2CCCCC2)cc1,-,-,-,.,-,.
CCOC(=O)N1CCC(N(CCOC)C(=S)Nc2cccc(SC)c2)CC1,-,-,-,-,-,-
COc1ccc(C(=O)N2CCCCC2)cc1S(=O)(=O)Nc1ccccc1,33.4,-,-,-,-,-
Cc1ccc(NS(=O)(=O)c2ccc(C(=O)NCCCN3CCCC3=O)cc2)cc1C,30.9,-,-,-,-,-
COC(=O)CNC(c1ccccc1)c1cc(Br)ccc1NC(=O)CNC(=O)OCc1ccccc1 (stereo unspecified),29.4,-,-,-,-,-
O=C(/C=C/c1ccoc1)c1ccccc1O,-,-,-,-,-,-
COc1ccc(OC)c(Nc2ccc(Nc3cc(OC)ccc3OC)nn2)c1,30.4,-,-,-,-,-
COc1ccccc1C(CNC(=O)C1COc2ccccc2O1)N1CCCC1 (stereo unspecified),-,-,-,-,-,-
Cc1nc(N)sc1-c1csc(N(C)c2ccc(O)cc2)n1,26.9,-,-,-,-,-
O=C(Nc1cc([N+](=O)[O-])ccc1O)c1ccc2c(c1)C(=O)N(Cc1ccco1)C2=O,29.9,-,-,-,-,-
COc1ccc(NC(=O)COC(=O)C2CC2)c(OC)c1,-,-,-,-,-,-
Cc1ccc(S(=O)(=O)N(Cc2ccccc2)c2ccccc2C(=O)NCc2ccco2)cc1,-,-,-,-,-,-
CCC(=O)Nc1cc(C)c(NC(=O)C23CC4CC(CC(C4)C2)C3)cn1,-,-,-,-,32,-
COc1ccc(Br)cc1C1SCCN1S(C)(=O)=O (stereo unspecified),-,-,-,-,-,-
Cc1cc(=O)[nH]c(S/C=C/c2ccccc2)n1,-,-,-,-,-,-
CCCCNC1=CC(=O)C(=O)c2ccccc21,-,-,-,-,-,-
Cc1cccnc1NC(=O)c1cccc(NC(=O)CC2SC(N3CCCCC3)=NC2=O)c1 (stereo unspecified),-,-,-,-,-,-
O=C(NC1CCCCC1)C1CCCN(S(=O)(=O)c2cccc3cccnc23)C1 (stereo unspecified),-,-,-,-,-,-
CCOc1ccccc1-c1cc(-c2n[nH]c(=S)n2CC)c2ccccc2n1,-,-,-,-,-,-
CCc1nnc(NC(=O)CC23CC4CC(CC(Br)(C4)C2)C3)s1,-,-,-,-,26.7,-
Cc1ccc(CC(=O)N2CCN(c3cccc(C(F)(F)F)c3)CC2)cc1,-,-,-,-,-,-
CN(C)C(=O)c1cc(C(=O)c2ccc(F)cc2C(F)(F)F)c[nH]1,29.8,-,-,-,-,-
Cc1c(N=Cc2cc3c(cc2[N+](=O)[O-])OCO3)cccc1[N+](=O)[O-],49,-,-,-,-,-
Cc1ccc(S(=O)(=O)/N=C2\SC(CC(=O)Nc3ccc(F)cc3)C(=O)N2c2ccccc2)cc1 (stereo unspecified),-,-,-,-,32.1,-
COc1ccc(-c2cc(-c3c(O)c(OC)c4occc4c3OC)[nH]n2)cc1OC,34,-,-,-,-,-
SMILES,pPAFAH FP inh,PAFAH2 FP inh,PAFAH1B3 FP inh,LYPLA1 counter,PAFAH1B2 inh,LYPLA2 inh
O=C(OCC(=O)N1CCN(C(=O)COC(=O)c2ccncc2)CC1)c1ccncc1,27,-,-,-,-,-
CCOc1ccccc1OCCCC(=O)N1CCN(S(=O)(=O)c2ccc(C)cc2)CC1,-,-,-,-,29,-
O=C(COC(=O)c1ccccn1)Nc1ncc(C(F)(F)F)cc1Cl,-,-,-,-,-,-
CCOc1cc(/C=C2\C(=O)N(c3cccc(C(=O)O)c3)N=C2C(F)(F)F)ccc1OCC(=O)Nc1ccccc1OC,37,.,.,-,.,-
COc1cc(N(C)C)ccc1C=c1c2ccccc2n2c1cc(-c1ccccc1)[n+]2C,.,-,-,.,-,.
Cc1ccc(C)c(-n2nnnc2SCC(=O)Nc2c(C)n(C)n(-c3ccccc3)c2=O)c1,-,-,-,-,-,-
CCOC(=O)c1ccc(N2N=C(C)/C(=C/C=C/c3ccco3)C2=O)cc1,-,-,-,-,-,-
O=C1CCCC2=C1C(c1cccc(O)c1)c1c(ccc3ncccc13)N2 (stereo unspecified),-,-,-,-,-,-
Fc1ccc(NC(=S)N2N=CCC2c2ccccc2)cc1 (stereo unspecified),-,-,-,-,-,-
COc1ccccc1NC(=O)COC(=O)/C=C/c1ccccc1[N+](=O)[O-],25.9,-,-,-,-,-
O=C(COC(=O)CCc1ccccc1)Nc1ncc(Cl)cc1Cl,26,-,-,-,-,-
Fc1ccc(CNn2cnnc2SCc2ccc(F)cc2)cc1,-,-,-,-,-,-
O=C(CC1S/C(=N\S(=O)(=O)c2ccccc2)N(c2ccccc2)C1=O)Nc1ccc(F)cc1 (stereo unspecified),-,-,-,-,-,-
CCOC(=O)c1ccc(NC(=O)c2ccccc2C)cc1,-,-,-,-,-,-
Cc1ccc(S(=O)(=O)CCC(=O)OCC(=O)N2CCN(S(=O)(=O)c3ccc(Cl)cc3)CC2)cc1,-,-,-,-,-,-
Nc1c(C(=O)Nc2ccccc2F)sc2nc(-c3ccco3)ccc12,31,-,-,-,-,-
O=C(COc1ccc(S(=O)(=O)NC2CCCC2)cc1)N1CCCCC1,-,-,-,-,-,-
Cc1ccc(S(=O)(=O)N2CCN(C(C)C(=O)NCC(C)c3ccccc3)CC2)cc1 (stereo unspecified),-,-,-,.,29.3,.
Cc1ccc(C(=O)NNc2cc(N3CCCC3)nc(N3CCCC3)n2)cc1,32,.,.,-,.,-
CCc1ccc(/C=C2/SC(=S)N(CCCC(=O)Nc3ccccc3C(=O)O)C2=O)cc1,-,43.6,-,-,61.4,-
Cc1cccc(NC(=O)CNC(=O)C23CC4CC(CC(Cl)(C4)C2)C3)n1,-,-,-,-,-,-
O=[N+]([O-])c1ccc(C[n+]2ccc(Cc3ccccc3)cc2)cc1,-,-,-,-,-,-
Cc1cc(/C=C(\C#N)C(=O)OCC(=O)NC(=O)NC(C)(C)C)c(C)n1CCC(C)C,-,-,-,-,-,-
COc1cc(Cl)c(C)cc1NC(=O)CSc1ccc(C)cc1,-,-,-,-,34,-
O=C(O)c1ccccc1/C=N/NC(=O)c1cc(-c2ccco2)nc2ccccc12,32.0,-,-,-,-,-
CSC(=O)NC12CC3CC(CC(C)(C3)C1)C2,-,-,-,-,28.1,-
